Measured values published in PubChem BioAssay (NCATS).
Records with an inconclusive call do not appear. Entries that show only a call come without a potency. Active and inactive are the calls of the source. Calls come from the whole dose curve; as a rule, active = well fitted curve in the direction sought with a large enough effect; inconclusive = small, poorly fitted or top-dose-only effect, or another doubt; inactive = no such curve, though single readings can be large; an effect the other way counts as inactive or inconclusive.

Assays:
[1] = target: Aldehyde dehydrogenase, mitochondrial (Homo sapiens) (UniProt P05091); test: qHTS for Inhibitors of the Aldehyde Dehydrogenase Family (ALDH2) Primary screen (AID 2061308); note: nearly all actives have a fitted effect of over 55% in size
[2] = target: Retinaldehyde dehydrogenase 3 (Homo sapiens) (UniProt P47895); test: qHTS for Inhibitors of the Aldehyde Dehydrogenase Family (ALDH1A3) Primary screen (AID 2061315)

SMILES | Potency [1] | Potency [2]
O=S(=O)(Nc1cccc2ccccc12)c1ccc(NCc2ccc(Br)cc2O)cc1 | inactive | inactive
Cc1cc(-c2cc(O)ccc2Cl)cc2nnc(Nc3ccc(OCCN4CCCC4)cc3)nc12 | inactive | inactive
Cc1ccc(CNc2nc(-c3ccccc3C(F)(F)F)nc3ccccc23)cc1 | inactive | inactive
Cc1ccc(-c2cc(C(=O)Nc3cccc(Cl)c3)c3ccccc3n2)cc1C | inactive | inactive
COC(=O)c1ccc(Nc2nc(-c3ccncc3)nc3ccccc23)cc1OC | inactive | inactive
CCN(CC)C(=O)COC(=O)c1ccc(S(C)(=O)=O)c([N+](=O)[O-])c1 | inactive | inactive
CCCn1c(-c2ccc(F)cc2)nc2c(NCCN3CCSCC3)nc(C)nc21 | inactive | inactive
Cc1cc(NS(=O)(=O)c2ccc(NC(=O)Cc3ccccc3)cc2)no1 | inactive | inactive
O=C1CCCC2=C1C(c1c(Cl)cccc1Cl)N=C(Nc1nc3ccccc3o1)N2 (stereo not drawn) | inactive | inactive
Cc1cc(NC(=O)Nc2nnc(-c3ccncc3)s2)ccc1Cl | inactive | inactive
CCOC(=O)/C=C/c1cc(F)c(S(=O)(=O)N2CCN(S(=O)(=O)c3ccc4c(c3)OCCO4)CC2)cc1F | inactive | inactive
CC(C)(C)NS(=O)(=O)c1cccc(-c2nnc(SCc3ccc(C(=O)O)cc3)n2-c2ccccc2)c1 | inactive | inactive
O=C(NCCc1nc2ccccc2n1CCOc1cccc([N+](=O)[O-])c1)C1CCCCC1 | inactive | inactive
c1cncc(-c2ccc(CNc3nc(-n4ccnc4)nc4ccccc34)cc2)c1 | inactive | inactive
